Hits are enriched below; roughly 1.6% of the tested compounds scored in any of these assays.
p53ts 32C kill: p53ts cell cytotoxicity, permissive temperature | Potency, µM (highest dose often 46.1 µM), for the others: at the top dose activity change, negative = cytotoxicity, hits mostly cytotoxic | 0.93% of 130,000 active | H1299-p53A138V at 32C, ATP luminescence viability, 24 h;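 note: 0% = DMSO and -100% = full killing by reference compound; nearly all actives have a fitted effect of over 55% in size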
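H1299-p53 A138V cells (temperature-sensitive p53) exposed 24 h to up to 46 uM compound at 32C, where p53 is wild-type in conformation. Viability read as ATP luminescence and normalised to DMSO and 100 uM tamoxifen. AC50 fitted with the Hill equation.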
IkB signaling: inhibitors of IkB signaling in ABC-DLBCL cells. ABC-DLBCL IkBa-CBG/CBR dual luciferase ratio, 4 h; response scale: scaled: untreated 0%, proteasome inhibitor 100%. Potency, µM (top dose mostly 57.1 µM), for the others: top-dose IkBa stabilization activation. 0.04% of 110,000 active. AID 445; active = well fitted curve in the direction sought with a large enough effect in the signal ratio, not every such curve was filed as active; inconclusive = small, poorly fitted or top-dose-only effect, or a change in a side signal; the % refers to the signal ratio;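 note: the direction sought is a rising ratio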
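In this assay, an IκBα–CBG68 fusion accumulates when IKK-driven degradation is blocked; native CBR normalizes for cell number. OCI-Ly3 cells were treated 4 h with compound and doxycycline, then green and red light read after Chroma-Glo addition.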
p53ts 39C kill: cytotoxicity in p53ts cells at nonpermissive temperature; 1.5% of 130,000 active; AID 902; H1299-p53A138V viability at 39C, ATP luminescence, 24 h; Potency, µM (top dose mostly 46.1 µM), inactives show top-dose activity change, negative = cell killing, actives largely listed as cytotoxic; note: % is set by controls: 0 for no effect and ±100 for the full control effect; nearly all actives have a fitted effect of over 55% in size
Peg3 imprint: genomic imprint erasure induction; mouse ES Peg3-LacZ reporter, beta-gal luminescence, 40 h; 0.02% of 110,000 active; AID 1948; Potency, µM (doses to about 60.7 µM), without a hit: at the highest dose activity change, positive = activation, hits mostly activators
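Gelatin-coated wells received 300 freshly trypsinized female ES cells with a Peg3LacZ-Neo reporter on the maternal allele, then incubated 40 hours at 37C. BetaGlo was added for 5 minutes at room temperature before a single luminescence read.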
Numbers without * were called inactive; ? = inconclusive; / = not tested or not shown; [ ] = remark or other dose. Unless noted, calls come from the whole dose curve; as a rule, active = well fitted curve in the direction sought with a large enough effect; inconclusive = small, poorly fitted or top-dose-only effect, or another doubt; inactive = no such curve, though single readings can be large; an effect the other way counts as inactive or inconclusive. Potency is the fitted concentration of half-maximal effect.

SMILES | p53ts 32C kill | IkB signaling | p53ts 39C kill | Peg3 imprint
Cc1ccc(CCNC(=O)CCn2nc(-c3ccc(C)cc3)ccc2=O)cc1 | 3% | ? | ? | ?
COc1cccc(-c2cc(N(C)Cc3ccco3)ncn2)c1 | ? | -1%[11.4 µM] | 13µM* | -84%
COc1ccc(-c2cc(=O)c3ccccc3s2)cc1 | 13µM* | 6% | 25µM* | -69%
Cc1occc1C(=O)Nc1ccc2c(c1)OCCO2 | ? | 0% | ? | -93%
CCOc1c(Cl)cc(C(=O)N(Cc2ccc(N(C)C)cc2)Cc2ccco2)cc1Cl | 8% | ? | -19% | -13%[10.9 µM]
CCOc1ccccc1N1CC(c2nc3ccccc3n2CCOc2ccc(C(C)(C)C)cc2)CC1=O (stereo not drawn) | ? | -2% | 13µM* | -11%[10.9 µM]
Cc1ccc2nc(-c3cccc(NC(=O)c4ccc5c(c4)OCCO5)c3)oc2c1 | ? | ? | ? | -14%
COC(=O)c1ccc2c(=O)n(CCCCCC(=O)N3CCN(c4cc(Cl)ccc4C)CC3)c(=O)[nH]c2c1 | 6.3µM* | 0% | 4µM* | -11%[10.9 µM]
O=C(O)C1CC(=O)N(CCC23CC4CC(CC(C4)C2)C3)C(=Nc2ccccc2)S1 (stereo not drawn) | 24% | / | 8% | /
O=C(Nc1cccc(-c2nc3ncccc3o2)c1)c1ccc(-c2cccc(Cl)c2Cl)o1 | 10µM* | ? | 13µM* | -13%[10.9 µM]
CCC(CO)Nc1ncnc2c1cnn2-c1ccc(C)cc1 (stereo not drawn) | ? | ? | 16µM* | -13%[10.9 µM]
Cc1ccc2nc(-c3ccc(NC(=O)C(F)(F)F)cc3)sc2c1 | 3.2µM* | 3% | 1.6µM* | -61%[10.9 µM]
O=C(NCCc1ccccc1)c1ccc(CSc2nc3cccnc3n2Cc2ccc(F)cc2)cc1 | 15% | / | / | /
CCCC[C@@H]1C[C@H]1C(NC(=O)c1cccnc1)c1ccc(Cl)cc1 (stereo partly drawn) | ? | / | 13µM* | -22%
Cc1ccc(NC(=O)C2CCCN(c3cnccn3)C2)cc1Cl (stereo not drawn) | 1% | ? | -33% | -9%[10.9 µM]
CCOC(=O)CNc1ncnc2nc[nH]c12 | 7.9µM* | ? | ? | -78%
CCCCn1c(NC(=O)c2ccccc2)c(C#N)c2nc3ccccc3nc21 | ? | ? | 6.3µM* | -30%
CN(C)c1ccc(-c2nc3ccccc3n2C)cc1 | 1.6µM* | ? | 0.79µM* | -92%
C/C(=N/Nc1ccc2ccccc2n1)c1ccccc1O | 3.2µM* | ? | 2.5µM* | -56%[10.9 µM]
C#CCn1c(/C=C/c2ccc(Cl)cc2)nc2ccccc21 | 4µM* | ? | 3.2µM* | -26%[10.9 µM]
C#CCN1C(C)=C(C(=O)OC)[C@@H](c2cccc([N+](=O)[O-])c2)C(C(=O)OCC)=C1C | 6% | 3% | 18% | /
Fc1ccc(-c2cn3cc(Cc4ccccc4)sc3n2)cc1 | 2.2µM* | ? | 5µM* | -24%[10.9 µM]
COc1ccc(-c2cn3c4c(sc3n2)CCCC4)cc1 | 6.3µM* | 2% | 5µM* | -54%
O=C(Nc1cccnc1)c1cc(-c2cccc(Cl)c2)on1 | 6% | ? | 23% | 8%[10.9 µM]
Clc1ccc(-c2nnc(SCc3ccon3)o2)c(Cl)c1 | 10µM* | -1% | 10µM* | -70%
SMILES | p53ts 32C kill | IkB signaling | p53ts 39C kill | Peg3 imprint
CC1=CC(=O)C2=C(C)CC[C@@H]3[C@H](OC(=O)[C@H]3C)[C@H]12 | / | 1%[11.4 µM] | / | /
CO/N=C(\C(=O)N[C@@H]1C(=O)N2C(C(=O)O)=C(CSc3nc(=O)c(O)nn3C)CS[C@@H]12)c1csc(N)n1 | -5% | -6% | 7% | /
CCN(CC)CCNC(=O)c1c(C)oc2ncnc(N3CCOCC3)c12 | 7% | -1% | -6% | 5%[10.9 µM]
Cn1c(-c2ccc3c(c2)OCO3)cnc1N | -13% | 0% | -15% | -18%
Cc1cc(Nc2ccccc2)nc(-c2ccccc2O)n1 | -12% | 0% | 0% | -20%
Cc1oc2ccc(O)c(CN(C)Cc3ccccc3)c2c1C(=O)Nc1cccc(C(F)(F)F)c1 | 14µM* | ? | 20µM* | -8%[10.9 µM]
O=C(CS(=O)(=O)Cc1ccccc1)N1CCN(Cc2ccc3c(c2)OCO3)CC1 | 13µM* | 9% | 13µM* | -64%
COc1cc(NC(=O)CCc2c(C)nn(-c3ccc(N4CCCCC4)nn3)c2C)cc(OC)c1OC | ? | ? | ? | -16%[10.9 µM]
Cc1nc2ccn(Cc3cccs3)c(=O)c2cc1C(=O)NCc1ccc(Br)cc1 | -7% | 3% | -18% | -3%[10.9 µM]
CCCOC(=O)Nc1nc2ccccc2o1 | 10µM* | ? | ? | /
C=C(CC1([C@@H](NP(=O)(c2ccccc2)c2ccccc2)[C@H]2C[C@@H]2CCCC)CC1)c1ccccc1 | 8% | / | 25µM* | -33%
CN(C)c1ccc(C(CNS(=O)(=O)c2ccc(F)cc2)N2CCc3ccccc32)cc1 (stereo not drawn) | 4% | ? | 3% | -9%[10.9 µM]
CC(C)Oc1ccc(CNC(=O)c2cccc(NC(=O)c3nsc4ccccc34)c2)cc1 | -25% | 0% | -30% | -3%[10.9 µM]
O=C(N/N=C/C=C\c1ccccc1[N+](=O)[O-])c1cc(-c2ccc3ccccc3c2)n[nH]1 | -7% | / | -6% | /
CCCc1oc2ccc(NS(=O)(=O)c3ccc(OCC)cc3)cc2c1C(=O)OCC | ? | ? | 20µM* | -17%[10.9 µM]
CCCCNC(=O)CCC(=O)NNc1nc2ccccc2c2nc(C)nn12 | 2% | -1% | -4% | -7%[10.9 µM]
Cc1nn(C(C)(C)C)c(OC(=O)c2ccc3c(c2)OCO3)c1S(=O)(=O)c1ccccc1 | -19% | -2% | 16µM* | 12%
CSc1ccc(CCNC(=O)c2ccc3c(c2)nc2n3CCCCC2)cc1 | -9% | ? | -12% | -15%[10.9 µM]
Nc1ncnc2c1ncn2[C@@H]1O[C@@H](CO)[C@H](O)[C@@H]1O | 16% | 2% | 17% | /
COc1cccc(C(=O)Nc2nc3c(s2)CCCC3)c1 | 10µM* | ? | 13µM* | -51%[10.9 µM]
CC(C)c1ccc(-c2nnn(CCC(=O)O)n2)cc1 | 10µM* | ? | ? | 9%
CC(C)S(=O)(=O)c1oc(-c2ccc(F)cc2)nc1S(=O)(=O)c1ccccc1 | 4µM* | ? | 0.79µM* | -42%[10.9 µM]
CCOc1ccc(C(=O)Nc2cc(C)on2)cc1OCC | 4% | -1% | -6% | -5%
O=C(N/N=C1\CCc2ccccc21)c1ccccc1O | / | / | 4.5µM* | /
CC(=O)c1ccc(NC(=O)c2noc3c2CCCCC3)cc1 | -17% | 1% | -10% | -16%
SMILES | p53ts 32C kill | IkB signaling | p53ts 39C kill | Peg3 imprint
COc1c(-c2coc3cc4c(cc3c2=O)CC(O)C(C)(C)O4)ccc2c1C=CC(C)(C)O2 (stereo not drawn) | ? | / | 25µM* | -34%
COc1ccccc1OCCCSc1nc(-c2ccc(C(C)(C)C)cc2)nc2cc(=O)[nH]n12 | 81% | ? | 15% | -9%[10.9 µM]
Cc1cc(C)cc(NC(=O)Nc2ccc3nc(N4CCN(C)CC4)cc(C)c3c2)c1 | 3% | -6% | 13µM* | 10%[10.9 µM]
Cc1ccc(S(=O)(=O)N[C@H](CO)C(=O)O)cc1 | 18%[9.22 µM] | 0%[11.4 µM] | 7%[9.22 µM] | -4%[10.9 µM]
Cc1ccc(C2=Nc3ccccc3N(CC(=O)NCc3ccc(F)cc3)C(=O)C2)cc1C | -14% | -3% | 10µM* | -14%[10.9 µM]
Cc1ccc2c(c1)N(CC(=O)NCC1COc3ccccc3O1)C(=O)CO2 (stereo not drawn) | -3% | 1% | -2% | -4%
Cn1cnnc1SCC(=O)Nc1ccc(C#N)cc1 | -8% | 0% | -2% | -7%[10.9 µM]

Bioassay records (PubChem)
